Laboratory results published in ChEMBL document CHEMBL3988442, “University of Dundee, Small-Polar-MMV Screening Library” (2021).
Hit rate of the full screen: of about 48,000 compounds, about 13,000 (27%) showed an effect of 50% or more. This is one part of the list.

What follows are compounds tested on Wolbachia pipientis (assay: Anti-Wolbachia Cell-Based Screen). Settings: 5 µM.
Format: functional
Parameters: scale not given: in the data most compounds retested in dose-response had high values

Point of comparison: `O=C(c1nc(COc2ccc3c(c2)OCO3)no1)N1CCCC1`, “Percent Effect” value 8.865%. Against it:
- O=S(=O)(NC1CCC2(CC1)OCCO2)c1ccccc1Br — lower, -6.742%
- COC(=O)CCCNC(=O)N1CCc2c(F)ccc(F)c2C1 — lower, -9.292%
- CCOCCCC(=O)Nc1ccc(OCc2noc(C3CC3)n2)cc1 — higher, 20.67%
- CC(=O)Nc1ccc(OCc2noc(C(=O)N3CCCCC3)n2)cc1 — higher, 122.5%
- CCOCCNC(=O)Nc1ccc(OCc2noc(C3CC3)n2)cc1 — lower, -0.9885%
- CC(=O)Nc1ccc(OCc2noc(C(=O)N3CCCC3)n2)cc1 — higher, 120.5%
- NC(=O)Cc1ccc(OCc2noc(C(=O)N3CCCC3)n2)cc1 — higher, 130.8%
- CCc1nc(COc2ccc(OCc3cnn(C)c3)cc2)no1 — lower, -33.42%
- CC(=O)Nc1ccc(OCc2noc(C(=O)N3CCCCCC3)n2)cc1 — higher, 101%
- CC(C)c1nc(C2CCCN2c2ncc(C(N)=O)cc2Cl)no1 (centres undefined) — lower, -26.86%
- CC(C)=Cc1c(-c2ccccc2)ncn1CCN(C)S(C)(=O)=O — lower, -6.043%
- CCCc1nnc(NC(C)c2ccc3c(c2)OCCO3)o1 (centres undefined) — higher, 16.29%
- COCCCn1ccc(NC(=O)NCCCNc2ccccc2)n1 — lower, -2.159%
- COc1cc(Cl)c(C)cc1NC(=O)CCNc1ccc(C#N)cn1 — lower, -3.637%
- CC(C)c1nc(CN(C)CC2CCN(CCO)CC2)no1 — lower, -11.77%
- c1ccc2cc(OCCN3CCn4c(nnc4C4CC4)C3)ccc2c1 — lower, 2.138%
- CCN1C(=O)CC[C@@H]2[C@H]1CCN2C(=O)Cc1cccc(OC)c1 — lower, -2.508%
- NC(=O)c1nc(COc2ccc3c(c2)OCO3)no1 — higher, 26.77%
- CCOC(=O)c1nc(COc2ccc(CC(N)=O)cc2)no1 — higher, 100.5%
- CC(C)Cc1nc(COc2ccc(N(C)C(N)=O)cc2)no1 — lower, -36.1%
- CC(C)C1CN(C(=O)c2ccc(N3CCCC3)nc2)CCS1 (centres undefined) — lower, -8.119%
- Cc1cccc(C(=O)NC2CCN(c3cnn(C)c3)C2=O)n1 (centres undefined) — lower, -1.568%
- Cc1nc(CNC(=O)NCC(O)c2cccc(Cl)c2)cs1 (centres undefined) — lower, -14.28%
- O=C(O)CCNC(=O)Cc1csc(-c2cccc(Cl)c2)n1 — higher, 119%
- CN(Cc1csc(-c2ccccc2)n1)C(=O)CCNS(C)(=O)=O — lower, -10.81%
- O=C(O)CNC(=O)Cc1csc(-c2cccc(Cl)c2)n1 — higher, 95.07%
- CNC(=O)Cc1noc(Cc2cccc(Cl)c2)n1 — higher, 10.38%
- COc1ccc(C(=O)N2C[C@@H](CN3CCCC3)[C@@H](CO)C2)c(C)c1 — lower, 5.26%
